For 40 compounds, outcome and activity change, negative = cytotoxicity results are on record in PubChem BioAssay (Tox21).

Molecules are shown by their SMILES. Active and inactive are the calls of the source. Calls follow the shape of the dose curve; as a rule, active = well fitted cell-killing curve with a large enough effect in the repeat runs; inconclusive = weak or mixed curves, or effect the other way; inactive = flat fitted curve, though single readings scatter.
% is scaled to controls: 0 for no effect and ±100 for the full control effect.

This test can be described thus: qHTS assay to identify small molecule HDAC inhibitors - cell viability counter screen (AID 1259365). Also: nearly all actives have a fitted effect of over 50% in size. To be noted: HCT-116 viability, CellTiter-Glo ATP luminescence, 2 h; series mostly up to 92.4 µM. From the text:
U.S. Tox21 Program National Center for Advancing Translational Sciences [NCATS] NIH Chemical Genomics Center [NCGC] U.S. Environmental Protection Agency [EPA] National Institutes of Environmental Health Sciences [NIEHS] National Toxicology Program [NTP] U.S. Food and Drug Administration [FDA] Tox21 Assay Overview: Histone deacetylases (HDACs) are a group of epigenetic enzymes that regulate gene expression by histone deacetylation. HDACs are capable of introducing epigenetic modifications and such aberrations contribute to the onset and progression of several human diseases, thus making HDACs a popular therapeutic target. For identifying endogenous class I/II HDAC inhibitors a homogenous, luminogenic HDAC I/II cell based assay was used to measure the relative activity of class I and II HDACs from cells. Wild type HCT-116 cells were used to screen Tox21 compound libraries for identifying class I/II HDAC inhibitors.
Tox21 Assay Protocol Summary: HCT-116 cells were dispensed at 1,500 per well in 5uL of culture medium into white solid bottom 1536-well plates (Greiner Bio-One, Monroe, NC) using a Multidrop Combi (Thermo Scientific, Waltham, MA) dispenser. The assay plates were incubated at 37 C and 5% CO2 for an overnight, and then 23nL of compounds dissolved in DMSO and positive control were transferred using a Pintool station (Wako, San Diego, CA). The assay plates were incubated at 37C and 5% CO2 for 2hr. After compound treatment, 4uL of CellTiter-Glo reagent (Promega Corporation, Madison, WI) was added to each well of the assay plates using Flying Reagent Dispenser (FRD, Aurora Discovery, San Diego, CA) and incubated the assay plates at room temperature for 30min. The luminescence signal was quantified using a ViewLux plate reader (Perkin Elmer, Shelton, CT).
(In qHTS, concentration-response curves come from the screen itself.)
Take `CCO[Si](OCC)(OCC)c1ccccc1`: the outcome was inactive. With `CN(C)[C@@H]1C(=O)C(C(=O)NCN2CCCC2)=C(O)[C@@]2(O)C(=O)C3=C(O)c4c(O)cccc4[C@@](C)(O)C3C[C@@H]12` (stereo not given in full), the result was inactive. As to `CC(=O)N1C[C@H](O)C[C@H]1C(=O)O`, the compound was called inactive. Turning to `NC(=O)N1c2ccccc2CC(=O)c2ccccc21`, the compound was classed as inactive. As for `CN(C)CCN(C)CCN(C)C`, the outcome was inactive. As to `CCNS(=O)(=O)c1ccc(C)cc1`, the call was inactive.

Regarding `CN1C(C)(C)CC(O)CC1(C)C`, the call was inactive. Turning to `CC[N+](C)(CC)CCOC(=O)C1c2ccccc2Oc2ccccc21`, the result was inactive.

On to `Cc1cccc(C)c1NC(=O)CC12CCCN1CCC2`, for which the outcome was inactive. On to `Nc1ccn([C@@H]2O[C@H](CO)[C@@H](O)C2O)c(=O)n1` (stereo not given in full), for which the compound was classed as inactive. With `COc1cc2c(cc1OC)-c1cc3ccc(OC)c(OC)c3c[n+]1CC2`, the call was inactive. Consider `CCCc1ncc(C[n+]2ccccc2C)c(N)n1`, for which the outcome was inactive. Take `O=C(O)c1cc(C(=O)O)cc(C(=O)O)c1`: the compound was called inactive.

With `CCCCCCCCCCOc1cc2c(=O)c(C(=O)OCC)c[nH]c2cc1OCC`, the activity change, negative = cytotoxicity was 9.44% [at 8.39 µM] (inactive).

For `CC(=O)c1ccc2ccccc2c1`, the compound was called inactive. With `CCOc1ccccc1OCC`, the compound was classed as inactive. For the compound `CC1OC1C1CCC2(C)OC2C1` (stereo not given), the compound was called inactive. Take `CCC(=O)OCc1ccccc1`: the result was inactive. `C[C@@H]1CCC[C@H](C)N1`: the outcome was inactive. Still for that read-out and setting: to `C=CCCC(=O)O` belongs “inactive”; to `CCCCc1nc(Cl)c(CO)n1Cc1ccc(-c2ccccc2-c2nn[nH]n2)cc1`, “inactive”. Take `CCCOC(=O)CC`: the result was inactive. Regarding `Nc1c2c(nc3c1CCC3)CCCC2`, the outcome was inactive.

Regarding `CCCCCCCCCCCCSC`, the call was inactive. As for `O=C(c1ccccc1O)c1ccccc1O`, the result was inactive. As for `COc1cc(C(=O)NCc2ccc(OCCN(C)C)cc2)cc(OC)c1OC`, the compound was called inactive.

With `CCN1C=CN(C)C1C` (stereo not given), the compound was classed as inactive. `CCCCCCCCN1CCCC1=O`: the call was inactive. As for `CCCC(=O)O[C@]1(C(=O)CC)CC[C@H]2[C@@H]3CCC4=CC(=O)CC[C@]4(C)[C@H]3[C@@H](O)C[C@@]21C`, the result was inactive. For the compound `C=CC(C)(CCC=C(C)C)OC(=O)CC` (stereo not given), the compound was classed as inactive. With `C[C@@H]1C[C@H]2[C@@H]3C[C@H](F)C4=CC(=O)C(Cl)=C[C@]4(C)[C@@]3(F)[C@@H](O)C[C@]2(C)[C@@]1(O)C(=O)CO`, the compound was called inactive. As to `C=COCC1CCC(COC=C)CC1` (stereo not given), the compound was classed as inactive. Same read-out and setting: to `C=COC(=O)C(C)(CC)CCC(C)C` (stereo not given) belongs “inactive”. On to `FB(F)F`, for which the result was inactive. Still for that read-out and setting: to `CC/C=C\CCOC(C)OCC` (stereo not given) belongs “inactive”.

On to `CC(=O)OCC(=O)[C@@]1(O)[C@H](C)C[C@H]2[C@@H]3CCC4=CC(=O)C=C[C@]4(C)[C@@]3(F)[C@@H](O)C[C@@]21C`, for which the call was inactive. Turning to `CCN[C@@H]1C[C@H](N)[C@@H](OC2OC(CN)=CCC2N)[C@H](O)[C@H]1O[C@H]1OC[C@](C)(O)[C@H](NC)[C@H]1O` (stereo not given in full), the activity change, negative = cytotoxicity is 1.54% [at 0.349 µM] (inactive).

In the case of `CC1=NS(=O)(=O)c2cc(Cl)ccc2N1`, the result was inactive. On to `CNCCO`, for which the compound was classed as inactive.

In the case of `CC(C)(C)C(=O)c1ccccc1`, the call was inactive.
